We go through 40 molecules from PubChem BioAssay AID720519 (National Center for Advancing Translational Sciences (NCATS), 2013).

Molecules are shown by their SMILES. Inconclusive results are not listed. Where a call stands in place of a potency, no number is given. Calls of active or inactive are those of the source. Calls follow the shape of the dose curve; as a rule, active = well fitted activation curve with a large enough effect; inconclusive = small, poorly fitted or top-dose-only effect; inactive = flat fitted curve, though single readings scatter.

The experiment can be described thus: qHTS for Inhibitors of Cell Surface uPA Generation: Confirmatory Assay for Cherry-picked Compounds. As to conditions: cell surface uPA activity generation, qHTS confirmation; series mostly up to 115 µM. The source says: The overall objective of this project is to perform a quantitative high throughput screen (qHTS) to identify novel compounds that inhibit the generation of cell surface urokinase activity. The urokinase plasminogen activator (uPA) is one of the two primary endogenous systems that mediate plasminogen activation into plasmin. Members of this system, including uPA and its receptor (uPAR), are overexpressed in several malignant tumors. This system plays a major role in adhesion, migration, invasion and metastasis of cancer cells. Small molecule inhibitors of the uPA system will serve as probes to understand the molecular mechanisms of the uPA cascade and better understanding the micro-environmental circumstances that facilitate the activation of plasminogen by uPA, and finally may provide novel candidate agents for anticancer drug therapy.
[…] […] Upon inhibition of the uPA activation cascade, the subsequent cell surface uPA activity-dependent translocation of LF into the cytoplasm is inhibited. ATP-Lite is used to measure intracellular ATP concentrations (measure cell viability) which remain increased if LF entry into the cytoplasm is inhibited. This validation assay was performed using a small set of cherry picked compounds. Activation of cell viability (increase in luminescence signal) due to inhibition of the cell surface uPA generation is the desired outcome of this assay.
NIH Chemical Genomics Center [NCGC]
NIH Molecular Libraries Probe Centers Network [MLPCN]
Assay Submitter (PI): Thomas Bugge, National Institute of Dental and Craniofacial Research, NIH
Cultured RAW 264.7 were dispensed into 1536-well clear bottom, white walled tissue culture plates at a density of 4000 cells/well and were incubated overnight (12-16 h) at 37 C in a 5% CO2 incubator. Serially diluted compounds (1:5 dilution) in 23 nl DMSO were added to cells (0.0024 uM to 3.83 uM final concentration). […] Compound and reagent-treated plates were incubated for 24 h at 37 C in a 5% CO2 incubator. Three microliter of PerkinElmer ATPlite was then added to each well and luminescence was detected using the PerkinElmer ViewLux plate reader for a 5 sec exposure.
Background: qHTS replaces the single test concentration by a dilution series.
In the case of `CCOCCCn1c(SCC(=O)Nc2cc(OC)ccc2OC)nc2ccccc2c1=O`, the Potency result was “inactive”.

Regarding `Cc1ccc(-c2cc(C(=O)NCC3CCCO3)no2)cc1` (stereo not given), the Potency entry is “inactive”.

`Cc1cc(C)n2c(SCC#N)nnc2n1`: the Potency entry was “inactive”.

Regarding `CCC1(C)NC(=O)N(CC(=O)Nc2sc3c(c2C(N)=O)CCC3)C1=O` (stereo not given), the Potency entry is “inactive”.

Turning to `Cc1cc(C)n(-c2cc(C(=O)O)cc(C(=O)O)c2)n1`, the Potency entry is “inactive”.

Consider `Clc1ccc(-c2nc3ccccn3c2CN2CCSCC2)cc1`, for which the Potency entry is “inactive”.

Regarding `COc1ccc(C(C(=O)NC2CCCC2)N(C(=O)c2ccoc2C)c2ccc(C)c(C)c2)cc1` (stereo not given), the Potency entry is “inactive”.

As for `O=C(O)CSc1nnc(COc2ccccc2)n1-c1ccccc1`, the Potency entry is “inactive”.

Turning to `COc1ccccc1NS(=O)(=O)c1cc(NC(=O)CCc2nc3ccccc3c(=O)[nH]2)ccc1C`, the Potency entry was “inactive”.

Turning to `O=C(c1ccco1)N1CCN(c2ncccn2)CC1`, the Potency entry was “inactive”.

Turning to `CC1CN(C(=O)CCC(=O)NCc2ccccc2)c2ccccc2S1` (stereo not given), the Potency entry was “inactive”.

As for `C/C(=N\NC(=O)c1cccc([N+](=O)[O-])c1)c1cccnc1`, the Potency result was “inactive”.

Turning to `O=C(c1ccccn1)C1CCCN(Cc2cn[nH]c2-c2cc3ccccc3o2)C1` (stereo not given), the Potency result is “inactive”.

For `COc1cc(CN2CCNC(=O)C2CC(=O)NCCCC2CCCC2)cc(OC)c1` (stereo not given), the Potency entry is “inactive”.

With `O=C(Cn1cnc2c(OCc3ccccc3)ncnc21)NCCCN1CCCC1=O`, the Potency result is “inactive”.

In the case of `CCN(C(=O)c1c(C)noc1C)c1c(N)n(Cc2ccccc2)c(=O)[nH]c1=O`, the Potency result is “inactive”.

For the molecule `Cc1ccc(C)c(-c2ccc(=O)n(Cc3c(F)cccc3Cl)n2)c1`, the Potency entry is “inactive”.

Take `O=C(NCc1ccc(F)cc1)c1cc(S(=O)(=O)N2CCCCC2)ccc1N1CCOCC1`: the Potency result is “inactive”.

In the case of `CCC(CC)Nc1ccc(C(CC(N)=O)NC(=O)Cc2ccc(Br)cc2)cc1[N+](=O)[O-]` (stereo not given), the Potency result is “inactive”.

For `CC(=O)Nc1c2c(nn1-c1cccc(C)c1)CSC2`, the Potency result is “inactive”.

As for `COc1ccc(C(=O)N[C@H](C(=O)NCc2cccs2)C(C)C)cc1`, the Potency result is “inactive”.

On to `CCSC1=NCCN1S(=O)(=O)c1ccc(Cl)cc1`, for which the Potency result was “inactive”.

Consider `CC(C)c1ccc(NC(=O)COc2ccc(S(=O)(=O)N3CCOCC3)cc2)cc1`, for which the Potency result was “inactive”.

On to `COc1ccc(C(=O)CC(=O)C(=O)Nc2ccccc2)cc1`, for which the Potency result is “inactive”.

For the molecule `COc1ccc(OC)c(NC(=O)C2CCCN2C(=O)C2CCC(C)CC2)c1` (stereo not given), the Potency entry is “inactive”.

On to `O=[N+]([O-])c1ccc(-c2cn3c(n2)SCC3)cc1`, for which the Potency result was “inactive”.

On to `O=C(CCc1ccccc1)NNC(=O)c1cccc(F)c1`, for which the Potency result was “inactive”.

Turning to `COc1ccc(C(=O)NCCCN2CCOCC2)cc1`, the Potency entry was “inactive”.

As for `CCOc1ccc(C2(C)CC(=O)N(C)C2=O)cc1` (stereo not given), the Potency entry is “inactive”.

On to `COc1cc(CNCCc2ccccc2)cc(Br)c1OCC(=O)Nc1ccccc1C`, for which the Potency result is “inactive”.

Regarding `O=C(COC(=O)c1cccc([N+](=O)[O-])c1)NNC(=O)c1cccs1`, the Potency entry is “inactive”.

In the case of `CC(C)(C)n1ncc2c(=O)n(Cc3ccc(Cl)cc3)cnc21`, the Potency result was “inactive”.

For `CCOC(=O)[C@H]1[C@H]2COc3ccc(Br)cc3[C@@H]2N2C(=O)c3c(C)cc(C)cc3NC(=O)[C@@]12C`, the Potency result was “inactive”.

In the case of `CC1(c2cccc([N+](=O)[O-])c2)CC(C)(C)N(C(=O)c2ccccc2)c2ccccc21` (stereo not given), the Potency result was “inactive”.

With `O=C(N/C(=C\c1cccc([N+](=O)[O-])c1)C(=O)N1CCOCC1)c1ccc([N+](=O)[O-])cc1`, the Potency entry is “inactive”.

In the case of `COc1ccc(CCNC(=O)Cn2c(=O)n(-c3cc(F)ccc3F)c(=O)c3sccc32)cc1OC`, the Potency result was “inactive”.

Turning to `CCOc1ccccc1C(=O)NC1CCN(CC(=O)Nc2cc(OC)ccc2OC)CC1`, the Potency result was “inactive”.

Regarding `C[C@H]1CN([C@@H](C)CO)C(=O)c2cc(NS(=O)(=O)c3ccc(Cl)cc3)ccc2O[C@@H]1CN(C)CC1CCCCC1`, the Potency result was “inactive”.

Turning to `COc1ccc(OC)c(NC(=O)C2CC2c2ccccc2)c1` (stereo not given), the Potency result is “inactive”.

In the case of `O=C(O)CNC(=S)N(Cc1ccccc1)Cc1cccnc1`, the Potency entry was “inactive”.
